Source: PubChem
Compounds with a hit are over-represented: about 2.7% of the library has one in this group of screens.
Shn3 inh set2 – reduction of Shn3 3'UTR firefly luciferase signal, primary screen, Schnurri-3 inhibitor project, cell-based, Clone20 osteoblasts, set 2; Clone20 osteoblast Shn3 3'UTR firefly luciferase, 24 h; inhibition, % at 12.5 µM; 360,000 compounds, 0.52% hits;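 active = mean inhibition of at least 75% with every replicate also reaching 75%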
HIF-2a inh – HIF-2a reporter inhibitors, primary screen, luminescence, 786-0 RCC cells; 786-0 RCC cells HIF-2a reporter, luciferase luminescence, overnight; 360,000 compounds, 0.72% hits; inhibition, % at 18.8 µM; AID 624352, 2012;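 active = inhibition of the luminescence signal of 40% or more relative to plate controls, in a single-dose primary screen at 18.75 µM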
MITF TRPM1 inh – inhibitors of MITF-dependent TRPM1 promoter reporter, primary screen, cell-based, SK-MEL-5, single point, luciferase | SK-MEL-5 TRPM1 promoter luciferase, 24 h | inhibition, % at 12.5 µM | 330,000 compounds, 0.83% hits | AID 488899, 2010;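 active = mean inhibition across replicates of 60% or more, whatever share of single replicates reaches that level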
CF NFkB inh – inhibitors of PAF-induced NF-kB signaling, primary screen, cell-based, GFP fluorescence, uHTS; AID 588850, 2011; KKLEB NF-kB-GFP reporter, GFP fluorescence overnight; inhibition, % at 5 µM; 360,000 compounds, 0.86% hits;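 active = at least 50% inhibition at 5 µM, scaled per plate between neutral and stimulator controls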;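 note: PAF is a Pseudomonas aeruginosa culture filtrate used as stimulus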
Peg3 prom inh – Peg3 promoter-driven luciferase inhibitors, primary screen, cell-based, HeLa, luciferase luminescence | 360,000 compounds, 1.7% hits | HeLa PEG-Prom luciferase reporter, overnight | inhibition, % at 20 µM;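 active = inhibition of at least 50% at 20 µM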
KKLEB tox – cytotoxicity in KKLEB CF airway cells, primary screen, cytotoxicity control for CF NF-kB inhibitor project, cell-based, uHTS, fluorescence assay plates; 360,000 compounds, 0.36% hits; AID 602141, 2011; KKLEB CF airway cells viability, ATPlite luminescence, overnight; stronger effect = lower value; cells stimulated with P. aeruginosa culture filtrate; activity change (cytotoxicity), % at 5 µM;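 active = corrected activity change at or below -50% at 5 µM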
CF NFkB conf – inhibitors of PAF-induced NF-kB signaling, retest, confirmation, cell-based, GFP fluorescence, single concentration; shares compounds with CF NFkB inh; inhibition, % at 5 µM; 1,300 compounds, 64% hits; KKLEB CF airway cells, overnight; AID 602472, 2012; in the data active = inhibition above about 40%;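 note: stimulus PAF is a Pseudomonas aeruginosa filtrate and not platelet activating factor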
Each line names hits and unclear results; the compound was inactive in the other large screens (follow-up assays come after a bar, where shown).

Cc1c(C(=O)N2CCC(Cc3ccccc3)CC2)cccc1[N+](=O)[O-]	CF NFkB inh 51 | CF NFkB conf 43
CC1(C(=O)NS(=O)(=O)c2ccc(F)cc2F)CCN1C(=O)CC(c1ccccc1)c1ccccc1 (stereo unspecified)	none (no result: MITF TRPM1 inh)
COc1cc(C(O)c2nc(-c3ccc(C)c(C)c3)cs2)ccc1F (stereo unspecified)	none (no result: MITF TRPM1 inh)
Cn1c(=O)c2c(nc(Oc3ccc4ccccc4c3)n2C)n(C)c1=O	CF NFkB inh 55 | CF NFkB conf 69
CN(C)C=Nc1c(C(=O)c2ccccc2)sc2nccc(N(C)C)c12	CF NFkB inh 52.8 | CF NFkB conf 56.6
CS(=O)(=O)Nc1cccc(-c2cc(NC=O)c3ncc(-c4ccc(F)cc4)n3c2)c1	CF NFkB inh 52 (no result: MITF TRPM1 inh) | CF NFkB conf 53
COc1ccc(COC(=O)C2=C(C)NC(=O)NC2c2ccc(OC)cc2)cc1 (stereo unspecified)	CF NFkB inh 53 | CF NFkB conf 51
CCOC(=O)Nc1ccc2c(c1)N(C(=O)N1CCN(C)CC1)c1ccccc1S2	none
CCOc1ccc(CCN2C(=S)N([C@@H](CC(C)C)CN3CCCC3CN3C(=S)NC[C@@H]3CC(C)C)C[C@@H]2Cc2ccc(O)cc2)cc1 (stereo partly specified)	CF NFkB inh 52.6 | CF NFkB conf 62.5
COc1ccccc1N/C=C/c1onc(C)c1[N+](=O)[O-]	none
CCN(C(=O)c1cc(S(=O)(=O)N2CCCCC2)c[nH]1)c1ccc(OC)cc1	CF NFkB inh 50 | CF NFkB conf 46
CC1(C)O[C@@H]2C[C@H]3[C@@H]4C[C@H](F)C5=CC(=O)CC[C@]5(C)[C@H]4[C@@H](O)C[C@]3(C)[C@]2(C(=O)CO)O1	CF NFkB inh 74 | CF NFkB conf inactive
COC(=O)N1C(=O)[C@@](c2ccc(OC)cc2)(C(C)C)N1C(=O)OC	CF NFkB inh 69 | CF NFkB conf 57
CN1OC[C@@H]2CN(S(=O)(=O)c3cccc4ccccc34)[C@H](c3ccc(-c4cccnc4)cc3)C[C@@H]21	none (no result: MITF TRPM1 inh)
C[C@@H](NC(=O)[C@@H]1CCCN1C(=O)[C@@H]1CCCN1)c1ccccc1	none (no result: Shn3 inh set2, MITF TRPM1 inh, CF NFkB inh, Peg3 prom inh, KKLEB tox)
CCC(CO)Oc1cc(NCc2cc(C)cc(C)c2)c2ncn(C(C)C)c2c1 (stereo unspecified)	CF NFkB inh 67.3 | CF NFkB conf inactive
Cc1ccc([C@H]2N[C@]3(CCCN(Cc4ccco4)C3=O)[C@H]3C(=O)N(C)C(=O)[C@@H]23)cc1	none (no result: MITF TRPM1 inh)
COc1ccc(NC(=O)CCN2C(=O)c3ccccc3C2=O)c(OC)c1	none
O=C1NC[C@@H](CCCCN2C[C@H](Cc3ccc(O)cc3)N(Cc3ccccc3)C(=O)C2=O)N(CC2CCCCC2)C1=O	none (no result: Shn3 inh set2, MITF TRPM1 inh, CF NFkB inh, Peg3 prom inh, KKLEB tox)
C/C(=N/Nc1ccc(C(=O)c2c(C)cc3ccccn23)cc1[N+](=O)[O-])c1ccc(O)cc1	none
Clc1cc(Cl)cc(Nc2ccccc2CN(C/C=C/c2ccc3c(c2)OCO3)Cc2ccccc2)c1	none (no result: MITF TRPM1 inh)
CCOC(=O)N1C(=O)[C@](CC)(c2ccccc2)N1C(=O)OCC	CF NFkB inh 56.2 | CF NFkB conf inactive
CC(=O)Nc1ccc(-c2ccnc3c2CC(C)(C(=O)NCc2ccc(N4CCN(C)CC4)cc2)O3)cc1 (stereo unspecified)	none (no result: MITF TRPM1 inh)
Nc1nc2nn(-c3ccccc3)nc2c(=O)[nH]1	none
C[C@@H](NC(=O)c1coc(=O)c(Br)c1)c1ccccc1	CF NFkB inh 74, Peg3 prom inh 99 | CF NFkB conf 60
CCOC(=O)C1(C(=O)OCC)COC(=O)C1CN1Cc2cc3ccccc3nc2C1 (stereo unspecified)	CF NFkB inh 69 (no result: MITF TRPM1 inh) | CF NFkB conf 74
COc1ccc([N+](=O)[O-])c(C=CC(=O)c2ccccn2)c1	CF NFkB inh 91, Peg3 prom inh 101 (no result: MITF TRPM1 inh) | CF NFkB conf inactive
COc1ccc(C(=O)N2CCC(C)(C(=O)NS(=O)(=O)C3CC3)C2)cc1 (stereo unspecified)	none (no result: MITF TRPM1 inh)
O=C(Nc1ccc(Cl)c(-c2nc3ccccc3[nH]2)c1)c1ccc2c(c1)OCO2	none
O=c1cc(-c2ccccc2Cl)oc2c([N+](=O)[O-])c(O)cc(O)c12	CF NFkB inh 94, Peg3 prom inh 98 | CF NFkB conf 110
